Source: PubChem BioAssay
Active and inactive are the calls of the source.

Experiments:
[1] = optical density shifts of acrAB sulA E. coli – strain DRC41, OD650, 48 h, E. coli filamentation inducer project, primary screen (AID 1152); conditions: higher = more signal, called active from +8 up or from −8 down;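 note: E. coli MC1000 strain DRC41 lacking acrAB efflux pump and sulA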
[2] = probe aLefty1 binding on compound microarray – biochemical, small-molecule microarray, 635/667 nm fluorescence, primary screen (AID 1153); conditions: higher = more signal;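 note: score merges spot fluorescence with signal-to-noise ratio from the scanned slide images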
[3] = plasmodial surface anion channel blockers, osmotic lysis – cell-based, P. falciparum Indochina, OD700, 1 h, primary screen (AID 1154); conditions: P. falciparum Indochina infected RBC osmotic lysis, higher = more signal, called active from +8 up or from −8 down
[4] = plasmodial surface anion channel blockers, osmotic lysis – cell-based, P. falciparum Indochina, OD700, 2 h, primary screen (AID 1155);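 note: lysis reports solute entry through the parasite surface anion channel PSAC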; conditions: P. falciparum Indochina infected erythrocytes, higher = more signal, called active from +8 up or from −8 down
[5] = changes in parasitized red cell lysis, either direction – P. falciparum Indochina, OD700, 3 h, PSAC antagonist project, primary screen (AID 1156); conditions: P. falciparum-infected erythrocytes, osmotic lysis, higher = more signal, called active from +8 up or from −8 down
[6] = plasmodial surface anion channel blockers, osmotic lysis – cell-based, P. falciparum Indochina, OD700, 18 h, primary screen (AID 1157); conditions: P. falciparum Indochina infected erythrocytes, osmotic lysis OD700, 18 h; higher = more signal, called active from +8 up or from −8 down
[7] = S6 kinase pathway phospho-S6 level changes – cell-based, A549, cytoblot, luminescence, serum-stimulated, primary screen (AID 1158); conditions: 5 h, higher = more signal;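 note: serum-stimulated A549 lung adenocarcinoma cells; signal is phosphorylated S6 detected by cytoblot immunostaining with HRP secondary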
[8] = biological target: NADPH oxidase 2 (Homo sapiens) (UniProt P04839); assay: compounds shifting NOX2 Amplex Red fluorescence – cell-based, HEK293-NOX2, PMA-stimulated, NOX inhibitor project, primary screen (AID 1159); conditions: 45 min, higher = more signal, called active from +8 up or from −8 down; note: test concentration not given here
Sequence of NADPH oxidase 2 (Homo sapiens) (P04839 whole entry, looked up): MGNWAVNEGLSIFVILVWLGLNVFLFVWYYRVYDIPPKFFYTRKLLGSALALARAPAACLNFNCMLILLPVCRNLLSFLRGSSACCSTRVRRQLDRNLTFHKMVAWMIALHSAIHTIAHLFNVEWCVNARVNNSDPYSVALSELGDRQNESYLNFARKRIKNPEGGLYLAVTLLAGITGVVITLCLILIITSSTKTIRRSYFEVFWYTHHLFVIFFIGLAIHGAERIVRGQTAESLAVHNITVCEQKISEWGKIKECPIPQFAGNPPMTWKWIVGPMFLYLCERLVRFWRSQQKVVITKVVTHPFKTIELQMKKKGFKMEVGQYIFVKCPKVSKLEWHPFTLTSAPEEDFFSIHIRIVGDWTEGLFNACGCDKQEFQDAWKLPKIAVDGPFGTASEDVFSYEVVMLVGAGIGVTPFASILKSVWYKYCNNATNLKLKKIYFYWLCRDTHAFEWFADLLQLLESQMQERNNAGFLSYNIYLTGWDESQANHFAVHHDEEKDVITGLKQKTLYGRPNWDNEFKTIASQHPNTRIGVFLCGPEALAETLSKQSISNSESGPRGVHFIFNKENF

[9] = biological target: NADPH oxidase 4 (Homo sapiens) (UniProt Q9NPH5); assay: compounds shifting NOX4 Amplex Red fluorescence – cell-based, HEK293-NOX4, tetracycline-induced, NOX inhibitor project, primary screen (AID 1160); conditions: HEK293-NOX4, Amplex Red H2O2 fluorescence, 45 min; higher = more signal, called active from +8 up or from −8 down
Sequence of NADPH oxidase 4 (Homo sapiens) (Q9NPH5 whole entry, looked up): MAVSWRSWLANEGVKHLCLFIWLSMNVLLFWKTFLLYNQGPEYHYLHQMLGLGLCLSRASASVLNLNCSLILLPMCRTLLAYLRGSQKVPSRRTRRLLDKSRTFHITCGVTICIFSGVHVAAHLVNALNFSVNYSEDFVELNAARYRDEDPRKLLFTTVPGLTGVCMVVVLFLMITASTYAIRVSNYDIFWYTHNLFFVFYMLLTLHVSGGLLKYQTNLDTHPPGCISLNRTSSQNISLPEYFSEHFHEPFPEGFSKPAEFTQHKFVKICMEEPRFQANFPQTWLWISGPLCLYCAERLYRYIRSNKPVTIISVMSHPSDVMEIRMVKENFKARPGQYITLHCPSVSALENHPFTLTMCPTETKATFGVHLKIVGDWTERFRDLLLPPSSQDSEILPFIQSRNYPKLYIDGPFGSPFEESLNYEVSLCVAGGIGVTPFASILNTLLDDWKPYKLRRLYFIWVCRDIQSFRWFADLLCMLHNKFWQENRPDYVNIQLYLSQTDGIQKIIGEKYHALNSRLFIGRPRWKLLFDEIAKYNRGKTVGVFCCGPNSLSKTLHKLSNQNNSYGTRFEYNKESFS

[10] = biological target: NADPH oxidase 5 (Homo sapiens) (UniProt Q96PH1); assay: compounds shifting NOX5 Amplex Red fluorescence – cell-based, HEK293-NOX5, NOX inhibitor project, primary screen (AID 1161); conditions: HEK293-NOX5, ionomycin, 45 min, higher = more signal
Sequence of NADPH oxidase 5 (Homo sapiens) (Q96PH1 whole entry, looked up): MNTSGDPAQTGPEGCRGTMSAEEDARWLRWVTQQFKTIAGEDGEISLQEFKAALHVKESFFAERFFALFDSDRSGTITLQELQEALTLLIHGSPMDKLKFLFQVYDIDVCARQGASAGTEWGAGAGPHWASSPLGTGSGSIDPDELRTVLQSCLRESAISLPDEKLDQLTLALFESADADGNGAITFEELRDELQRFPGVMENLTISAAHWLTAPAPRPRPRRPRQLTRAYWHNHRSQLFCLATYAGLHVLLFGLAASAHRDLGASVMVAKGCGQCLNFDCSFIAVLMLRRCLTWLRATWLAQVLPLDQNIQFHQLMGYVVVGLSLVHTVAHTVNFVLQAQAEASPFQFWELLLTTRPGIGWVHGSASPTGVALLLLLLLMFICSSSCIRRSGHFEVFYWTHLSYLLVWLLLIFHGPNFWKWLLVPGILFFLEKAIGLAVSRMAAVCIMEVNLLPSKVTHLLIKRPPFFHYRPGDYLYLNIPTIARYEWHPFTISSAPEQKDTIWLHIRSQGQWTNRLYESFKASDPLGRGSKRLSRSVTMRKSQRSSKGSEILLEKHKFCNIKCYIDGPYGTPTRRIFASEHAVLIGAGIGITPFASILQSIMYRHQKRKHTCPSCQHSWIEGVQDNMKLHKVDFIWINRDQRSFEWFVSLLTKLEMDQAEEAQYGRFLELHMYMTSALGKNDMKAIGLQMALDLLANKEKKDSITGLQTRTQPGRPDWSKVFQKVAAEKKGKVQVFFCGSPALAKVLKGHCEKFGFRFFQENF

[11] = compound effects on lung adenocarcinoma cell viability – A549, calcein-AM fluorescence, 48 h, basal, profiling panel (AID 1162); conditions: higher = more signal; note: test concentration not given here
[12] = compound effects on differentiated 3T3-L1 adipocyte viability – cell-based, 3T3-L1 adipocytes, calcein-AM fluorescence, 48 h, basal, profiling panel (AID 1163); conditions: 3T3-L1 adipocytes viability, higher = more signal; note: test concentration not given here
[13] = compound effects on hepatocellular carcinoma cell viability – HepG2, calcein-AM fluorescence, 48 h, basal, profiling panel (AID 1164); conditions: higher = more signal; note: test concentration not given here
[14] = compound effects on multiple myeloma cell viability – MM1S, calcein-AM fluorescence, 48 h, basal, profiling panel (AID 1165); conditions: higher = more signal; note: test concentration not given here
[15] = calcein-AM signal in unstimulated myeloma cells – cell-based, calcein-AM fluorescence, 48 h, PK04 Diversity Set, profiling panel (AID 1166); conditions: RPMI8226 myeloma viability, higher = more signal;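 note: cells grown under basal conditions without added stimulus; test concentration not given here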
[16] = JC-1 mitochondrial signal, unstimulated HepG2 cells – cell-based, JC-1 fluorescence, 24 h, 100 nL compound, profiling panel (AID 1167); conditions: HepG2 mitochondrial potential, higher = more signal; note: test concentration not given here
[17] = JC-1 mitochondrial signal, unstimulated adipocytes – cell-based, JC-1 fluorescence, 3T3-L1 adipocytes, 24 h, 100 nL compound, profiling panel (AID 1168); conditions: JC-1 mitochondrial fluorescence, higher = more signal, called active from +8 up or from −8 down; note: test concentration not given here
[18] = JC-1 mitochondrial signal, unstimulated myeloma cells – cell-based, JC-1 fluorescence, RPMI8226, 24 h, 100 nL compound, profiling panel (AID 1169); conditions: JC-1 mitochondrial potential fluorescence, higher = more signal; note: test concentration not given here
[19] = JC-1 mitochondrial signal, unstimulated MM1S myeloma – cell-based, JC-1 fluorescence, 24 h, 100 nL compound, profiling panel (AID 1170); conditions: MM1S mitochondrial potential, higher = more signal; note: test concentration not given here
[20] = resazurin metabolic signal in A549 cells – cell-based, resazurin fluorescence, 24 h, PK04 Diversity Set, profiling panel (AID 1171); conditions: A549 viability, higher = more signal, called active from +8 up or from −8 down; note: test concentration not given here

Structure (SMILES) | z-score [1] | composite z-score [2] | z-score [3] | z-score [4] | z-score [5] | z-score [6] | z-score [7] | z-score [8] | z-score [9] | z-score [10] | z-score [11] | z-score [12] | z-score [13] | z-score [14] | z-score [15] | z-score [16] | z-score [17] | z-score [18] | z-score [19] | z-score [20]
CC(C)OC(=O)CC(=O)CC(O)c1ccc([N+](=O)[O-])cc1 (stereo not given) | -0.314 (inactive) | 0.0509 | 1.92 (inactive) | 0.586 (inactive) | 0.0451 (inactive) | 0.438 (inactive) | -0.243 | 0.0696 (inactive) | 0.66 (inactive) | 0.39 | 1.78 | -0.228 | 0.714 | 0.772 | 0.159 | 0.775 | 0.377 (inactive) | -0.121 | -0.359 | -0.741 (inactive)
[N-]=[N+]=Nc1ccccc1C[C@]1(C(=O)O)N=C(c2ccc(OCCCO)cc2)O[C@H]1c1ccccc1 | 0.174 (inactive) | -0.007 | 18.4 (active) | 2.83 (inactive) | 1.35 (inactive) | 0.589 (inactive) | -0.138 | 0.22 (inactive) | 0.818 (inactive) | 0.857 | 0.855 | -0.221 | 1.28 | 0.565 | 0.272 | -0.924 | -0.297 (inactive) | -0.954 | -0.547 | -0.605 (inactive)
C=CCN1C(=O)[C@]2(O[C@H](CCO)[C@@H]([Si](C)(C)c3ccc(OC)cc3)[C@@H]2C)c2cc(N3C(=O)COc4ccccc43)ccc21 | 0.512 (inactive) | 0.142 | 6.04 (inactive) | 2.56 (inactive) | -0.398 (inactive) | 0.742 (inactive) | 2.03 | 0.617 (inactive) | 0.0613 (inactive) | -1.94 | -3.84 | 1.76 | -4.67 | -2.7 | -4.36 | -2.14 | 0.707 (inactive) | -1.06 | -2.25 | -5.62 (inactive)
C=CCNC(=O)[C@H]1[C@@H]2C(=O)O[C@@H](c3ccccc3)[C@@H](c3ccccc3)N2[C@@H](c2ccc(OCCO)cc2)[C@]12C(=O)Nc1ccc(C#CCNC(N)=O)cc12 | -0.0661 (inactive) | 0.0809 | 2.59 (inactive) | 1.36 (inactive) | 1.42 (inactive) | 0.563 (inactive) | 0.326 | 1.91 (inactive) | 0.286 (inactive) | -0.621 | 0.292 | 1.63 | -0.529 | -1.41 | -0.062 | -1.11 | -0.657 (inactive) | -0.0816 | 0.938 | -0.805 (inactive)
CCCCC=C[C@@H](NC(=O)c1ccccc1)c1ccccc1 | -2.36 (inactive) | 0.0538 | 0.318 (inactive) | 0.279 (inactive) | 0.893 (inactive) | 0.765 (inactive) | 0.442 | -0.474 (inactive) | -2.77 (inactive) | -2.28 | -1.07 | -0.417 | -1.02 | -0.842 | -2.29 | 0.18 | -1.04 (inactive) | 0.135 | -0.434 | 0.962 (inactive)
Cc1cccc([C@H]2C[C@H]3C(I)=C[C@@H]2C(=O)[C@]32CO2)c1 | -0.894 (inactive) | -0.0559 | -0.0459 (inactive) | 0.0962 (inactive) | 0.0129 (inactive) | -0.0624 (inactive) | 0.0314 | -0.942 (inactive) | -0.0919 (inactive) | -0.835 | -0.985 | -0.176 | -0.902 | -3.19 | -3.12 | -1.45 | 0.224 (inactive) | -0.889 | -0.753 | -0.109 (inactive)
C[C@]1(C(=O)O)c2ccccc2C(=O)N(Cc2ccc(OC(F)(F)F)cc2)[C@H]1c1ccc(CO)cc1 | 0.026 (inactive) | 0.227 | 3.93 (inactive) | 0.789 (inactive) | 0.503 (inactive) | 0.18 (inactive) | -0.115 | 0.948 (inactive) | 0.41 (inactive) | -0.52 | 0.0055 | 0.755 | -0.167 | -0.24 | -1.48 | 0.248 | -1.18 (inactive) | -0.0611 | 0.057 | 0.244 (inactive)
COc1ccc(CCNC(=O)[C@@]2(Cc3ccccc3I)c3ccccc3C(=O)N(Cc3ccccc3Cl)[C@H]2c2ccc(CO)cc2)cc1 | -1.2 (inactive) | 0.893 | 4.53 (inactive) | 1.52 (inactive) | 1.55 (inactive) | 0.473 (inactive) | 0.0403 | 0.898 (inactive) | 0.183 (inactive) | 1.39 | -0.613 | -0.073 | -0.63 | -3.36 | -1.92 | 0.962 | 0.119 (inactive) | -0.0808 | -0.413 | 0.109 (inactive)
COC(=O)[C@@]1(Cc2ccccc2)[C@H]2c3cc(C(=O)N(C)C)n(CCn4cc([N+](=O)[O-])nc4C)c3C[C@H]2CN1C(=O)c1ccccc1 | -0.566 (inactive) | 0.0249 | -0.25 (inactive) | -0.949 (inactive) | -0.513 (inactive) | -0.956 (inactive) | 1.18 | 0.635 (inactive) | 1.24 (inactive) | -1.65 | -0.461 | 0.297 | -1.17 | 0.506 | 0.911 | 0.547 | 0.0518 (inactive) | -0.0192 | 0.377 | -0.0815 (inactive)
